Measured values taken from PubChem BioAssay (NCATS).
Results filed as inconclusive are left out. Values without a mark were called inactive. Activity calls are given as the source filed them. Calls follow the shape of the dose curve; as a rule, active = well fitted inhibition curve with a large enough effect; inconclusive = small, poorly fitted or top-dose-only effect; inactive = no such curve, though single readings can be large or run the other way.

test system: Zika virus NS2B-NS3 protease (linked construct); experiment: Primary screen NINDS Rhodamine qHTS for Zika virus inhibitors (AID 1347160); details: purified NS2B-NS3 protease, Rhodamine110 substrate fluorescence; series mostly up to 57.1 µM; activity change, negative = inhibition: at the top concentration; also: nearly all actives have a fitted effect of over 55% in size
Excerpt: Avindra Nath, Ph.D., National Institute of Neurological Disorders and Stroke (NINDS), Bethesda, MD
Radhakrishnan Padmanabhan, Ph.D., Georgetown University (GU), Washington D.C.
Zika Virus causes congenital defects, including microcephaly and is associated with Guillain-Barre syndrome, eningoencephalitis and myelitis in infected adult. […] Using a target-based approach, we hope to establish a screening paradigm to uncover novel, cell-active NS2B-NS3 protease (Zika Virus) specific inhibitors from NCATS' collection of small molecules using qHTS.
Four assay panel was created to identify potential Zika Virus inhibitors. Namely, (1) GU unlinked NS2B-NS3 AMC tagged protease qHTS, (2) GU unlinked NS2B-NS3 Rhodamine tagged protease qHTS, (3) NINDS linked NS2B-NS3 AMC tagged protease qHTS, (4) NINDS linked NS2B-NS3 Rhodamine tagged protease qHTS. Active compounds were re-acquired and re-screened to confirm inhibition. Inhibitors were further screened against various confirmatory and counterscreens in dose response format.
Early Translation Branch (ETB)
National Center for Advancing Translational Sciences (NCATS), Rockville, MD
National Institute of Health (NIH), Bethesda, Maryland
For the linked assay, Nath lab (NINDS) provided the purified linked NS2B-NS3 protease which is consists of hydrophilic domain of NS2B linked to the NS3 protease domain by a flexible (-[…]-) linker. Control compound aprotinin is obtained from Thermo Scientific (#78432; Waltham, Massachusetts). Rhodamine110 substrate ([N-Cbz]-Nle-Lys-Arg-Arg-Rhod110-Arg-Arg-Lys-Nle-[N-Cbz]) was purchased from either Genscript or Bachem.
1536-well Protease (Rhodamine110 Substrate) Assay:
Briefly, 3 microL of enzyme (25 nM final concentration), in assay buffer (10 mM Tris-HCl pH 8.0 with 0.01% Tween 20) were dispensed into a 1,536-well solid-bottom black plate (Greiner Bio One, Monroe, NC). Twenty-three nL of compounds (final concentration range 7.28 nM to 114 microM) or control Aprotinin (final concentration range 3.47 nM to 114 microM) were transferred via Wako Pin-tool (Wako Automation, Richmond, VA). Samples were incubated (room temperature, protected from light) for 15 minutes followed by a 1 microL Rhodamine110 substrate addition (1.5 microM final concentration). Plates were then immediately read on a ViewLux High-throughput CCD imager (PerkinElmer, Waltham, MA) equipped with FITC fluorescence optics (480(20) nm excitation, 540(25) nm emission), then incubated (room temperature, protected from light) for 15 minutes (~15% conversion). The change in fluorescence intensity over the 15-minute reaction period was normalized against no-inhibitor and no-enzyme controls and the resulting percent inhibition data were fitted to a 4-parameter Hill equation. Aprotinin was used as intraplate control.
% is scaled to controls: 0 for no effect and ±100 for the full control effect; potency is read from the fitted curve at half-maximal effect.

Row | SMILES | activity change, negative = inhibition | outcome | Potency
1 | CC(Oc1cc(-n2cnc3ccc(CN4CCN(C)CC4)cc32)sc1C(N)=O)c1ccccc1C(F)(F)F (stereo not given) | 97.5% | – | –
2 | CC(C)S(=O)(=O)N[C@H]1CCOC[C@@H]1c1ccc(-c2ccc(C#N)s2)cc1 | 19% | – | –
3 | N#Cc1ccc2[nH]cc(CCCCN3CCN(c4ccc5oc(C(N)=O)cc5c4)CC3)c2c1 | 83.7% | – | –
4 | CC(=O)OC1CC2(C)C3=CCC4(C)C5C(O)C(O)C(C(C)C)C5(C)CCC4(C)C3CCC2C(C)(C)C1OC1OC(CO)C(O)C(O)C1O (stereo not given) | -14.1% [at 15.1 µM] | – | –
5 | C=C1CCC2C(C)(C)CCC[C@]2(C)[C@H]1C/C=C(\CO)C(=O)C(=O)O (stereo not given in full) | -8.84% [at 33.1 µM] | – | –
6 | COC(=O)c1c(C)cc(OC(=O)c2c(C)cc(OC)cc2OC)cc1O[C@@H]1O[C@H](CO)[C@@H](O)[C@H](O)[C@H]1O | – | inactive [at 33.1 µM] | –
7 | COc1ccc(CNC(=O)c2cc(-c3cncc(C)c3)ncc2-c2nccs2)nc1OC | 17.7% | – | –
8 | CC1(C)CC[C@]2(C(=O)O)CC[C@]3(C)C(=CCC4[C@@]5(C)C[C@@H](O)[C@H](O)C(C)(C)C5CC[C@]43C)C2C1 (stereo not given in full) | – | – | 10 µM (active)
9 | Cc1cccc(S(=O)(=O)N2CCC[C@@H]2CCN2CCC(C)CC2)c1 | -13.9% | – | –
10 | C[C@H](C/C=C/C(C)(C)O)[C@H]1CC[C@@]2(C)[C@@H]3[C@@H](O[C@@H]4O[C@H](CO)[C@@H](O)[C@H](O)[C@H]4O)C=C4C(CC[C@H](O)C4(C)C)[C@]3(C=O)CC[C@]12C (stereo not given in full) | -17.7% [at 15.1 µM] | – | –
11 | Cc1cc(=O)oc2c(C=O)c(O)ccc12 | 5.58% | – | –
12 | CC1(O)CCCC2(C)C1CCC13CC(CO)C(CCC12)C3 (stereo not given) | 16% | – | –
13 | Cc1cccc(C)c1OCc1cc(C(=O)N2CCC(c3ccncc3)CC2)no1 | -10.3% | – | –
14 | CC(C)(C)CCN1C[C@@H]2C(CNC(=O)c3cc(Cl)cc(Cl)c3)[C@@H]2C1 (stereo not given in full) | 51.4% | – | –
15 | C=C[C@H]1[C@H](O[C@@H]2O[C@H](CO)[C@@H](O)[C@H](O)[C@H]2O)OC=C(C(=O)OC)[C@H]1CC(=O)O | – | inactive [at 33.1 µM] | –
16 | Cc1cc(Nc2ccc(NC(=O)c3ccc(Nc4ccnc5ccccc45)cc3)cc2)nc(N)n1 | -7.83% | – | –
17 | CC/C=C\[C@H](O)[C@H](O)C1=C(C)C(=O)[C@]2(O1)C(=O)N[C@@](OC)(C(=O)c1ccccc1)[C@@H]2O | -17.8% [at 33.1 µM] | – | –
18 | C[C@@H]1C(=O)O[C@H](C)[C@H]1CC(=O)[C@](C)(O)[C@H]1CC[C@@]2(O)C3=CC(=O)[C@@H]4C[C@@H](O)[C@@H](O)C[C@]4(C)C3CC[C@]12C (stereo not given in full) | -1.43% [at 33.1 µM] | – | –
19 | COc1c2c(c(C)c3c1C(=O)OC3)O[C@@]1(C)CCC3(C(C)(C)O)OC(=O)CC[C@]3(C)[C@H]1C2 (stereo not given in full) | – | inactive [at 33.1 µM] | –
20 | CCC(O)C(C)C1CCC(C(C)C(=O)O)O1 (stereo not given) | -5.36% | – | –

Row | SMILES | activity change, negative = inhibition | outcome | Potency
21 | C=CC1C(OC2OC(CO)C(O)C(O)C2O)OC=C(C(=O)OC)C1CC(=O)OCC1C(C)C(O)CC1C(CO)COC(=O)CC1C(C(=O)O)=COC(OC2OC(CO)C(O)C(O)C2O)/C1=C\C (stereo not given) | – | inactive [at 15.1 µM] | –
22 | NC(=O)c1csc(C2OC(CO)C(O)C2O)n1 (stereo not given) | – | inactive | –
23 | C[C@@H]1CC[C@@]2(OC1)O[C@H]1C[C@H]3[C@@H]4CC=C5C[C@@H](O)CC[C@]5(C)[C@H]4CC[C@]3(C)[C@H]1[C@@H]2C | 29% [at 33.1 µM] | – | –
24 | O=C(O)Cc1ccc2oc(-c3ccc(NC(=O)/C=C/c4ccc(Br)cc4)c(F)c3)nc2c1 | – | – | 3.16 µM (active)
25 | CC[C@H](C)[C@H](NC(=O)[C@H]([C@@H](C)CC)N(C)C(C)=O)C(=O)N[C@H](C(=O)N[C@@H](CC(C)C)C(=O)[C@@]1(C)CO1)[C@@H](C)O | -8.87% | – | –
26 | O=C(c1ccc2nccnc2c1)N1CCCCC1 | – | inactive | –
27 | CC(C)CC1NC(=O)C2CC3(O)c4ccccc4NC3N2C1=O (stereo not given) | – | inactive [at 33.1 µM] | –
28 | O=C1Nc2ccccc2C(O)(c2ccccc2)C1O (stereo not given) | 29.3% | – | –
29 | CC(=O)c1ccc2c(c1)C(O)C(C(C)(C)O)O2 (stereo not given) | – | inactive | –
30 | Cc1nc(Nc2n[nH]c3c2CN(C(=O)NC(CN(C)C)c2ccccc2)C3(C)C)c2sccc2n1 (stereo not given) | – | inactive | –
31 | C/C=C/C=C/C(O)=C1\C(O)=C(C)C(=O)[C@@]2(C)OC(=O)[C@@](C)(NC(=O)/C=C/C(=O)O)[C@@H]12 | -4.15% [at 33.1 µM] | – | –
32 | COc1ccc(Cl)c(Nc2nc3ccccc3nc2NS(=O)(=O)c2cccc(NC(=O)C(C)(C)N)c2)c1 | – | – | 5.01 µM (active)
33 | C=C[C@H]1[C@H](O[C@@H]2O[C@H](CO)[C@@H](O)[C@H](O)[C@H]2O)OC=C(C(=O)OC)[C@H]1C/C=C(/C=O)[C@@H]1C(C(=O)OC)=CO[C@@H](O[C@@H]2O[C@H](CO)[C@@H](O)[C@H](O)[C@H]2O)[C@@H]1C=C | -8.43% [at 15.1 µM] | – | –
34 | C[C@@H]1CC[C@]2(C(=O)O[C@@H]3O[C@H](CO)[C@@H](O)[C@H](O)[C@H]3O)CC[C@]3(C)C(=CCC4[C@@]5(C)C[C@@H](O)[C@H](O)[C@@](C)(C(=O)O[C@H]6[C@H](O)C[C@@]7(C)C(CC[C@]8(C)C7CC=C7[C@H]9[C@](C(=O)O[C@@H]%10O[C@H](CO)[C@@H](O)[C@H](O)[C@H]%10O)(CC[C@@H](C)[C@@]9(C)O)CC[C@]78C)[C@@]6(CO)C(=O)O)C5CC[C@]43C)[C@@H]2[C@]1(C)O (stereo not given in full) | -25.7% [at 10.7 µM] | – | –
35 | C=C(C)C1CCC2(C(=O)O[C@@H]3O[C@H](CO[C@@H]4O[C@H](CO)[C@@H](O)[C@H](O)[C@H]4O)[C@@H](O)[C@H](O[C@@H]4O[C@@H](C)[C@H](O)[C@@H](O)[C@H]4O)[C@H]3O)CCC3(C(=O)O)C(CCC4C5(C)CCC(O)C(C)(C)C5CCC43C)C12 (stereo not given in full) | -14.9% [at 15.1 µM] | – | –
36 | COc1cc(C(=O)OC[C@H]2O[C@@H](Oc3ccccc3/C=C/C(=O)O)[C@H](O)[C@@H](O)[C@@H]2O)cc(OC)c1OC | -11.9% [at 33.1 µM] | – | –
37 | COc1cc2ncnc(N3CCC(Oc4cnc5ccccc5n4)C3)c2cc1OC (stereo not given) | – | inactive | –
38 | COc1ccc(-c2cnc(-c3cccc4c3-c3ccccc3C4=O)o2)cc1 | 9.87% [at 33.1 µM] | – | –
39 | OC[C@H]1O[C@@H](Oc2ccccc2)[C@H](O)[C@@H](O)[C@@H]1O | -12.5% | – | –
40 | Cc1ccc(NC(=O)c2ccc(CN3CC[C@H](N(C)C)C3)c(C(F)(F)F)c2)cc1Nc1nccc(-c2cncnc2)n1 | – | inactive [at 33.1 µM] | –
